Compound activity from PubChem.
Vaccinia mCherry = vaccinia inhibition (mCherry reporter) | Vaccinia virus mCherry reporter infection, fluorescence | Potency, µM (doses to about 36.5 µM), hits mostly inhibitors | actives 0.63% (n = 310,000) | AID 720579; calls by dose curve; tested in A549 cells; also: nearly all actives have a fitted effect of over 35% in size
FBPA Giardia inh = blocks Giardia fructose-bisphosphate aldolase activity; purified Giardia FBPA; Potency, µM (series often up to 59.6 µM), most hits filed as inhibitors; actives 0.71% (n = 290,000); AID 2451; also: nearly all actives have a fitted effect of over 55% in size
Target sequence (A8B2U2 whole entry, looked up): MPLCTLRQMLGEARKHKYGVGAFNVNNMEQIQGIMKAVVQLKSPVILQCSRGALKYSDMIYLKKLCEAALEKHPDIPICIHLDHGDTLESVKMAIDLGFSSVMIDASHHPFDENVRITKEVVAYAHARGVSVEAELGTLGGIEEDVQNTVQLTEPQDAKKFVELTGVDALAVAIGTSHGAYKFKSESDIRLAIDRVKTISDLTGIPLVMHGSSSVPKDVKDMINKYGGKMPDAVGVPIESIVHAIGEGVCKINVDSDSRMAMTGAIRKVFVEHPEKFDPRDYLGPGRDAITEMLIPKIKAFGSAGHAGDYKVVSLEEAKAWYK
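Giardia FBPA (40 nM reagent) was preincubated 10 min at RT with compound (up to 57.5 uM final), then substrate plus GAPDH/TPI/NAD/arsenate coupling system with diaphorase/resazurin was added; resorufin fluorescence (525/598 nm) was read after 20 min.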
HCV inh = inhibitors of hepatitis C virus infection. Huh7.5.1 HCVcc-Cre infection, luciferase reporter, 44 h. Potency, µM (titrated, usually from 41.8 µM), actives largely listed as inhibitors. actives 3.4% (n = 340,000)
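Compounds are dispensed onto cells plated 4 h earlier at 1,000 per well, with HCVcc-Cre virus (about 0.5 moi) added next. Following 44 h of culture, luminescent signal is measured for 15 sec after 15 min with substrate at room temperature.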
FMDV antiviral = foot and mouth disease virus antiviral activity | actives 1.2% (n = 410,000) | FMDV antiviral cell-based qHTS | Potency, µM (highest dose often 57.9 µM), most hits filed as inhibitors; calls by dose curve; tested in HEK293T cells; also: read-out not given here; nearly all actives have a fitted effect of over 45% in size
Vaccinia Venus = inhibitors of vaccinia virus (Venus reporter); Vaccinia virus Venus reporter expression, fluorescence; Potency, µM (top dose mostly 36.5 µM), usual class: inhibitors; actives 0.46% (n = 330,000); calls by dose curve; tested in A549 cells; also: nearly all actives have a fitted effect of over 30% in size
HCMV antiviral = blocks human cytomegalovirus replication; HFF cells, HCMV-luciferase reporter, 72 h; hits give low values; activity change, negative = inhibition, % at 57.5 µM; actives 4.5% (n = 410,000); in the data active = activity change below about -60%; inconclusive = no clear call, values can overlap the other calls; inactive = above about -39%
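Inhibition of viral replication was scored as loss of reporter luminescence in HFFs infected with HCMV-luciferase (MOI 1 PFU/cell) for 72 h; compounds tested at 2 doses, normalized to buffer and Salinomycin controls.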
A number is an active result; – = inactive; ? = inconclusive; · = no result given. Shown are actives, neighbours in structure and some others; about 7.5% of the full set was active somewhere. Unless noted, calls follow the shape of the dose curve; as a rule, active = well fitted curve in the direction sought with a large enough effect; inconclusive = small, poorly fitted or top-dose-only effect, or another doubt; inactive = no such curve, though single readings can be large; an effect the other way counts as inactive or inconclusive.

SMILES	Vaccinia mCherry	FBPA Giardia inh	HCV inh	FMDV antiviral	Vaccinia Venus	HCMV antiviral
NC(=O)C(c1ccc(Cl)cc1)c1ccc(Sc2ccc(Cl)cc2)nn1 (stereo not given)	·	–	?	?	?	-89
Nc1nc(NCc2ccco2)nc(N2CCCCC2)c1[N+](=O)[O-]	–	–	–	–	–	–
COC(=O)c1ccc(C2c3c(oc4ccc(C)cc4c3=O)C(=O)N2Cc2ccc3c(c2)OCO3)cc1 (stereo not given)	–	·	·	–	–	-109
CCCCC(CC)COC(=O)c1ccccc1C(=O)OCC(CC)CCCC (stereo not given)	–	·	5.6µM	–	–	–
CN(c1cccc(Cl)c1)S(=O)(=O)c1cccc(C(=O)Nc2ccc3c(c2)CCC3)c1	–	–	6.3µM	–	–	-87
CSCc1cc(N(C)c2ccccc2)nc(-c2ccccn2)n1	–	–	2.82µM	–	?	-84.9
CCCc1sc(N/N=C/c2ccccn2)nc1-c1ccc(Br)cc1	?	–	3.16µM	–	–	-98.5
COC(=O)Cc1c(C)c2cc3c(c(C)c2oc1=O)OCN(CCc1ccccc1F)C3	–	·	·	–	–	–
COc1ccc(-c2nc(NC(C)=O)sc2-c2ccccc2)cc1	–	–	10µM	–	–	–
Cc1cc(C)c(S(=O)(=O)N2CCN(C(=O)CN3C(=O)NC4(CCCC4)C3=O)CC2)c(C)c1	–	·	–	–	–	-67.9
COc1ccc(N(C)S(=O)(=O)c2cccc(C(=O)Nc3ccc(-n4cnnn4)cc3)c2)cc1	·	–	?	40µM	·	?
COc1ccc(CNS(=O)(=O)c2ccccc2Br)c(OC)c1	·	·	·	·	·	–
N#CC1=C(N)Oc2n[nH]c(-c3ccc(F)cc3)c2C1c1cccnc1 (stereo not given)	–	–	–	–	–	–
O=C(NC(c1ccc(F)cc1)c1ccc2ccccc2n1)C1CCN(CCOc2ccc(F)cc2)CC1 (stereo not given)	11.2µM	·	·	?	10µM	–
COCCOC(=O)c1[nH]c2c(c1C)C(=O)CC(c1ccccc1)C2 (stereo not given)	·	–	?	?	?	·
NC(=O)c1cc(-c2ccccc2)sc1NC(=O)CN1CCCCC1	–	–	13µM	–	?	–
Cc1ccc(CNC(=O)CN2CCN(Cc3ccc(F)cc3)C2=O)cc1	–	·	·	–	–	–
CN(CC(=O)Nc1ccccc1Cl)C(=O)c1cc(C2CC2)nn1-c1ccccc1	·	·	–	–	·	–
COc1c(C)cc(C(=O)C2CCCN(Cc3cnc(N4CCOCC4)s3)C2)cc1C (stereo not given)	·	–	11µM	–	·	–
CN(Cc1ccccc1)C(=O)c1ccc(NC(=O)Cc2ccc(NC(=O)C3CCN(C(=O)CCc4ccccc4)CC3)cc2)cc1	?	·	?	–	?	-88.6
COCCN(C(=O)COC(=O)CCC1CCCC1)c1c(N)n(Cc2ccccc2)c(=O)[nH]c1=O	–	·	–	–	–	–
CCn1c(C)nc2cc(C(=O)N/N=C/c3cccc(O)c3O)ccc21	13µM	–	?	–	?	–
Cc1cc(C(=O)COc2cccnc2[N+](=O)[O-])c(C)n1-c1ccccc1F	·	–	–	–	·	-97
Cn1c2ccccc2c2cc(/C=N/NC(=O)c3ccccc3F)ccc21	·	–	14.1µM	–	·	–
Nc1ccc(C(=O)c2cccs2)cn1	–	–	–	–	–	–
SMILES	Vaccinia mCherry	FBPA Giardia inh	HCV inh	FMDV antiviral	Vaccinia Venus	HCMV antiviral
COc1cc(NC(=O)c2ccc(Br)o2)ccc1NC(=O)c1ccccc1Cl	–	–	10µM	–	?	·
CCc1ccc2nc(N(CCCN(C)C)C(=O)c3ccc(C(=O)c4ccccc4)cc3)sc2c1	–	·	–	–	–	-98
COC(=O)c1ccc(CNC(=O)c2ccc(S(=O)(=O)N(C)c3ccccc3OC)cc2)cc1	·	·	8.9µM	–	·	–
CCOc1ccccc1NC(=O)c1nc(S(=O)(=O)Cc2ccccc2)ncc1Cl	·	·	?	31.6µM	·	-108.7
NS(=O)(=O)c1cccc(NC(=O)CC23CC4CC(C2)CC(CC(=O)Nc2cccc(S(N)(=O)=O)c2)(C4)C3)c1	·	–	–	–	·	–
Cc1ccc2cccc(NC(=O)COc3ccccc3[N+](=O)[O-])c2n1	–	·	·	–	–	–
Cc1ccc(-c2nnc3c4ccccc4c(-c4ccccc4)nn23)cc1	–	·	·	–	–	–
COc1ccc(-c2sc3ccccc3c2C#Cc2cncn2C)cc1	–	·	3.5µM	–	?	–
CC(C)(C)C1CCC(C(=O)OCC(=O)Nc2ccc3[nH]c(=O)[nH]c3c2)CC1 (stereo not given)	–	–	–	–	–	-72.2
CCOC(=O)C1CCCN(C(=O)c2cnn(-c3ncc4c(n3)-c3ccccc3CC4)c2C)C1 (stereo not given)	–	·	·	–	–	·
COc1ccccc1-c1nc(NCCN2CCOCC2)c2ccccc2n1	·	–	·	–	·	·
